Screens (PubChem)
Most compounds without a hit are left out; they make up all but 19% or so of the library.
SARS PLP yeast – blocks SARS-CoV papain-like protease in a yeast assay | Potency, µM (doses to about 32.9 µM), for inactives: at the top dose activity, positive = growth rescue, hits mostly activators | S. cerevisiae expressing SARS-CoV PLpro, growth rescue | 330,000 compounds, 0.19% hits | AID 485353; calls by dose curve; further: potency means the concentration at half of the fitted maximal effect; 0% is about no effect; nearly all actives have a fitted effect of over 55% in size
Pf growth 96h – P. falciparum growth inhibition at 96 hour, primary screen for plastid delayed-death inhibitors; Potency, µM (top dose mostly 28.7 µM), inactives show at the highest dose activity change, negative = inhibition, usual class: inhibitors; P. falciparum luciferase reporter growth, 96 h; 320,000 compounds, 6.9% hits; further: potency means the concentration at half of the fitted maximal effect; on the % scale 0 is the no-effect control and ±100 the full control effect
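Two-generation exposure (96 h) targets delayed-death phenotype. Reporter parasites carrying integrated firefly luciferase, in red cells at 2% hematocrit and 0.05% parasitemia final, kept at 37 C, 5% CO2; luminescence loss indicates inhibition.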
Pf growth 48h – P. falciparum growth inhibition at 48 hours (one generation). 310,000 compounds, 5.9% hits. P. falciparum luciferase growth in erythrocytes, 48 h. Potency, µM (top dose mostly 28.7 µM), for inactives: top-dose activity change, negative = inhibition, actives largely listed as inhibitors; further: potency means the concentration at half of the fitted maximal effect; on the % scale 0 is the no-effect control and ±100 the full control effect
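Here the parasites carry a stable luciferase gene and grow inside erythrocytes in Albumax-based RPMI medium with compound for one erythrocytic cycle. Activity is scored as loss of luminescent signal.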
AMA1 RON2 block – AMA1-RON2 (P. falciparum) interaction inhibition; AlphaScreen AMA1-biotinylated RON2 peptide binding; Potency, µM (top dose mostly 58.2 µM), without a hit: at the top dose activity change, negative = inhibition, hits mostly inhibitors; 360,000 compounds, 0.2% hits;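 further: potency means the concentration at half of the fitted maximal effect; 0% = vehicle wells and -100% = peptide control; nearly all actives have a fitted effect of over 45% in size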
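AMA1 (3D7) with his tag at 25 nM final met compounds first, then biotinylated RON2 peptide at 25 nM; detection used donor plus acceptor beads, 10 µg/mL apiece, read by AlphaScreen after 30 min at room temperature.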
Shiga toxin inh – Shiga toxin inhibition | Vero cells, Shiga toxin protein synthesis inhibition reporter | inhibition, % at 38.7 µM | 290,000 compounds, 9.2% hits | AID 2315; in the data active means inhibition mostly above about 28%, no sharp cut-off; inactive means mostly below about 43%; further: 0% is about no effect
Cycloheximide cs – counter-screen hit for Shiga toxin inhibitors, cycloheximide; cell reporter, cycloheximide protein synthesis inhibition counterscreen; 300,000 compounds, 12% hits; max response, %; in the data active means max response mostly above about 13%, no sharp cut-off; inactive means mostly below about 14%; further: read at 38.3 µM for the half of the compounds with a filed dose; 0% is about no effect
* marks the source's active call; other numbers are inactive results; u = inconclusive; x = no result given. Unless noted, the call rests on the fitted dose curve; in most records, active means well fitted curve in the direction sought with a large enough effect; inconclusive means small, poorly fitted or top-dose-only effect, or another doubt; inactive means no such curve, though single readings can be large; an effect the other way counts as inactive or inconclusive.

SMILES	SARS PLP yeast	Pf growth 96h	Pf growth 48h	AMA1 RON2 block	Shiga toxin inh	Cycloheximide cs
COCC(=O)N1CCC(Oc2ccc(C(=O)N3CCCCCC3)cc2)CC1	1.0%	11.8%	0.0%	9.7%	1.0	-3.3
NC(=O)NOCc1ccccc1F	-0.2%	u	23.6%	-1.0%	13.0	3.2
CCN(CC)CCN(C(=O)c1ccc2c(c1)CCCC2)c1nc2ccc(OC)cc2s1	-1.6%	u	u	-13.8%	60.6	0.3
CCOC(=O)c1cnn(-c2ccccc2)c1-n1cccc1C(=O)C(=O)N(CC)CC	0.0%	u	-9.3%	-2.2%	-4.5	5.6
O=C1Nc2ccccc2N2CCCC12 (configuration not stated)	-0.8%	u	u	x	-20.0	-1.7
O=C(CCC1CCCC1)Nc1cc(Cl)ccc1N1CCOCC1	1.0%	8.28µM*	u	13.5%	x	x
O=P(O)(O)c1ccccc1OCCOCCOCCOCCOc1ccccc1P(=O)(O)O	-3.0%	-25.7%	122.7%	1.9%	46.9	42.1*
Cc1cccc(NC(=O)Cn2c(=O)n(C)c3ccccc32)c1	6.9%	-5.5%	33.9%	7.3%	15.8	-1.3
Cc1ccccc1S(=O)(=O)c1c(C)cc(-c2ccccc2)[nH]c1=O	0.5%	u	-0.3%	1.5%	-7.0	0.3
Cc1cc([N+](=O)[O-])nn1CCCC(=O)N1CCN(c2ccccc2)CC1	-9.4%	-4.0%	8.6%	0.2%	6.3	-3.6
NC(=O)CC(NC(=O)c1ccccc1)c1ccc(NCc2ccccc2)c([N+](=O)[O-])c1 (configuration not stated)	0.2%	9.28µM*	u	-0.7%	7.3	8.6
Cc1ccc(S(=O)(=O)c2c(N)n(Cc3ccco3)c3nc4ccccc4nc23)cc1	6.1%	10.4µM*	u	3.4%	-11.2	-4.8
CC1=C(SCCC#N)S/C(=C2\SC(C)=C(SCCC#N)S2)S1	-18.6%	x	-5.7%	-13.4%	42.5	-1.7
CCOc1ccc(Cn2nnc(C(=O)NCCc3ccc(Cl)cc3)c2N)cc1	6.2%	5.22µM*	x	1.7%	1.4	-5.8
COc1ccccc1OCCNC(=O)C1CCN(C(C)=O)CC1	0.6%	49.8%	-4.8%	15.9%	2.0	-1.9
O=C1Nc2ccccc2/C1=N\c1sc2c(c1C(=O)Nc1ccccc1)CCCC2	-50.9%	2.33µM*	7.38µM*	25.8%	22.4*	8.4
Cc1cccc(NC(=O)CNC(=O)c2cn(Cc3ccccc3)nc2-c2cccnc2)c1C	1.8%	u	-23.8%	5.4%	x	x
N/C(CCS(=O)(=O)c1ccc(Cl)cc1)=N\OC(=O)c1ccccc1Cl	-2.5%	u	u	17.7%	-2.5	2.9
CCc1ccc(NC(=O)CSCCO)cc1	8.1%	-4.8%	29.0%	17.3%	36.8*	13.5
Cc1cccc(C(=O)NCC(=O)OCC(=O)c2cc(C)n(CC3CCCO3)c2C)c1 (configuration not stated)	-0.3%	110.3%	287.2%	-0.5%	88.7*	47.7*
Cc1cccc(C(=O)NCC(=O)NCCCSc2ccccc2)c1	-1.7%	10.8%	-8.3%	5.8%	x	x
Cc1ccc(NC(=O)Nc2cnccn2)cc1	-0.8%	-24.3%	42.2%	19.3%	71.7*	62.8*
CCCOc1ccc(N2CC(C(=O)Nc3ccccc3C(=O)NCc3ccco3)CC2=O)cc1 (configuration not stated)	-7.1%	15.8%	9.28µM*	-1.9%	-11.5	-0.4
O=C(O)C1=C[C@@H](C2CC2)C[C@@H](OCc2ccc(CO)cc2)O1	-0.7%	74.9%	22.0%	21.1%	6.1	1.5
COc1ccc(S(=O)(=O)N(C)C[C@H]2Oc3ccc(NC(=O)Nc4c(C)noc4C)cc3C(=O)N([C@H](C)CO)C[C@@H]2C)cc1	9.8%	x	x	1.3%	x	x
SMILES	SARS PLP yeast	Pf growth 96h	Pf growth 48h	AMA1 RON2 block	Shiga toxin inh	Cycloheximide cs
COc1ccc(C(=O)Nc2cccc(-c3cc4ccccc4oc3=O)c2)cc1[N+](=O)[O-]	-4.2%	30.8%	13.1µM*	-17.1%	-17.8	-3.0
CN(C)S(=O)(=O)c1ccc(N2CCCC2)c(C(=O)NCC2COc3ccccc3O2)c1 (configuration not stated)	-2.2%	-22.9%	u	0.0%	x	x
CC[C@H](C)C(C(=O)N1CCN(C(=O)OC(C)(C)C)CC1)n1cc(C(CC(C)C)NC(=O)OC(C)(C)C)nn1 (some centres not stated)	-0.3%	2.33µM*	u	1.3%	19.9	1.1
Cc1cc(NC(=O)CSc2nc3c([nH]c4ccccc43)c(=O)n2-c2cccc(C(F)(F)F)c2)no1	16.5%	9.28µM*	11.7µM*	-5.6%	6.0	-2.3
COc1cccc(C(=O)Nc2cccc(C(C)=O)c2)c1	0.7%	220.2%	205.9%	34.7%	18.3*	87.3*
O=C(O)/C=C/C(=O)N(CC1CCCO1)C1CC(=O)N(c2c(Cl)cccc2Cl)C1=O (configuration not stated)	-1.0%	41.9%	53.8%	-6.2%	22.7	2.3
OCCNCC12CC3CC(CC(C3)C1)C2	0.7%	u	-0.6%	16.2%	-3.9	-6.4
O=C(NCc1ccc(F)cc1)c1cnn2ccccc12	-8.3%	296.8%	x	10.8%	67.6	29.7*
O=C(Nc1ccc(S(=O)(=O)N2CCOCC2)cc1)C1CCN(S(=O)(=O)c2ccccc2)CC1	-4.1%	2.94µM*	u	-11.6%	x	x
CCOc1ccc(S(=O)(=O)N2CCC(C(=O)NCc3ccncc3)CC2)cc1Cl	1.3%	23.8%	7.4%	5.7%	-6.1	-0.8
CCOC(=O)C1(CCc2ccccc2)CCN(C(=O)CCn2cncn2)CC1	-2.1%	u	-2.5%	2.2%	62.5*	32.0*
CCOc1cccc(NC(=O)c2cccc(F)c2)c1	-0.1%	3.9%	27.3%	-1.9%	102.4*	20.2*
COc1cccc(/C=C/C(=O)OCC(=O)c2c[nH]c3ccccc23)c1	12.5%	u	u	5.7%	x	x
CCc1nnc(NS(=O)(=O)c2ccc(NC(=S)NC(=O)/C=C/c3ccc(C(C)C)cc3)cc2)s1	-5.5%	8.1%	-23.9%	43.3%	-3.0	-1.3
Cc1ccnc(NC(=O)c2sc3ccccc3c2Cl)c1	2.8%	11.9%	165.1%	-10.2%	89.2*	42.2*
COc1ccc(CN2CCN(Cc3ccco3)CC2)cc1	-1.6%	13.4%	38.8%	-15.6%	-5.3	-2.1
CCC(c1nnnn1Cc1ccc2c(c1)OCO2)N1CCN(c2ccc(F)cc2)CC1 (configuration not stated)	-2.7%	x	x	u	-4.3	-2.4
CN(C)S(=O)(=O)c1ccc(C(=O)OCC2CCCO2)cc1 (configuration not stated)	0.1%	2.4%	22.6%	1.4%	17.2	7.4
CC(C)CN(CC(C)C)C(=O)c1cc2c(=O)n3ccccc3nc2s1	-0.8%	3.7%	-61.9%	46.3%	17.5	3.4
